Lassa entry inh – qHTS for Inhibitors of binding or entry into cells for Lassa Virus. Lassa virus pseudotype entry inhibition, cell reporter. Potency, µM (series often up to 37.9 µM), without a hit: at the top dose activity change, negative = inhibition, actives largely listed as inhibitors. actives 1.2% (n = 300,000). AID 540256, 2011; calls by dose curve; tested in HEK293 cells; note: potency is the fitted concentration of half-maximal effect; % is set by controls: 0 for no effect and ±100 for the full control effect; nearly all actives have a fitted effect of over 50% in size
Cycloheximide cs – Cycloheximide Counterscreen for Small Molecule Inhibitors of Shiga Toxin; AID 2314, 2010; cell reporter, cycloheximide protein synthesis inhibition counterscreen; max response, %; actives 12% (n = 300,000); in the data active = max response mostly above about 13%, no sharp cut-off; inactive = mostly below about 14%; note: read at 38.3 µM for the half of the compounds with a filed dose; 0% is about no effect
Marburg entry inh – qHTS for inhibitors of binding or entry into cells for Marburg Virus; actives 1.8% (n = 300,000); AID 540276, 2011; Marburg virus pseudotyped entry inhibition, cell reporter; Potency, µM (doses to about 37.8 µM), without a hit: top-dose activity change, negative = inhibition, usual class: inhibitors; calls by dose curve; tested in HEK293 cells; note: potency is the fitted concentration of half-maximal effect; % is set by controls: 0 for no effect and ±100 for the full control effect
Shiga toxin inh – A qHTS for Small Molecule Inhibitors of Shiga Toxin; actives 9.2% (n = 290,000); Vero cells, Shiga toxin protein synthesis inhibition reporter; inhibition, % at 38.7 µM; in the data active = inhibition mostly above about 28%, no sharp cut-off; inactive = mostly below about 43%; note: 0% is about no effect
Active calls of the source: *; ? = inconclusive; . = no result shown; + = active, no number; ! = a repeat was not active; [ ] = dose if it differs, or a comment. A selection: hits, their analogues and other compounds. The true share with any hit is near 12%.

SMILES	Lassa entry inh	Cycloheximide cs	Marburg entry inh	Shiga toxin inh
COn1c(-c2ccc(Cl)cc2)nc2ccc(Cl)cc21	9%	27*	?	69*
O=C(COc1ccc(Br)cc1CO)Nc1ccc(F)cc1	9%	9.1*	1%	35
COc1ccc(-c2noc(N(C)CC(=O)Nc3cccc(C(F)(F)F)c3)n2)cc1	-18%	21*	-12%	36
CCc1ccccc1NC(=O)Cn1nc(C(F)(F)F)cc1C1CC1	15%	-3	-15%	11
Cc1ccc2c(c1)-c1c(cnn1CC(=O)N1CCN(c3ccccc3F)CC1)CO2	.	.	-11%[46.1 µM]	.
CCc1cc2c(SCC(=O)c3cccs3)ncnc2s1	7%	16*	-4%	-15
N#C/C(=C\c1c[nH]c2ccccc12)C(=O)NC1CC1	?	56*	?	36*
O=S(=O)(c1cccc(-c2nnc(SCc3nc4ccccc4s3)o2)c1)N1CCOCC1	-20%	97*	1%	128*
C#CCNC(=O)C1=C[C@@H](c2ccc(C(F)(F)F)cc2)C[C@@H](OCCCCO)O1	.	2	.	4
CC(=O)Oc1ccc(-c2nc(-c3cccnc3)no2)cc1	?	39*	-20%	41*
CCCCCn1cnc2sc(CC)cc2c1=O	?	66*	?	+
COc1ccc(C(C[N+](=O)[O-])c2c(-c3ccccc3)cc3ccccn23)c(OC)c1 (centres undefined)	-21%	55	-35%	71*
C/C(=N\NC(=O)c1ccc([N+](=O)[O-])cc1Cl)c1ccccc1	.	32*	.	56*
O=C(NCc1ccco1)c1ccc(C(=O)NCc2ccco2)s1	-6%	-12	-1%	-45
COc1ccc(-c2csc(N3CCSCC3)n2)cc1	?	56*	?	95*
CN(C)S(=O)(=O)c1cccc(NC(=O)c2ccc(N3CCOCC3)c([N+](=O)[O-])c2)c1	?	4	?	18
Cc1cc(C)c(Cn2cnc(-c3ccc([N+](=O)[O-])cc3)c2)c(C)c1	-16%	-1	?	12
CCOC(=O)c1ccc(-c2cccc(C(F)(F)F)c2)nc1C	3%	17*	14%	37
O=C(NNc1nc2ccc(F)cc2s1)c1cccc(F)c1	?	42*	11µM*	85*
CC(=O)c1ccc(OCC(O)CN2CCN(S(=O)(=O)c3c(C)c(C)cc(C)c3C)CC2)cc1 (centres undefined)	?	-1	?	-3
O=C(Nc1ccccc1)/C(=C/c1ccc(F)cc1)NC(=O)c1ccco1	-3%	-1	0%[46.1 µM]	14
Clc1ccc(OCc2cc(-c3ccccc3)no2)cc1Cl	22%	45*	7%	+
CC(=O)c1ccc(NC(=S)NNC(=O)c2ccncc2)cc1	2%	16*	11%	18
N#CCCN(NC1=NS(=O)(=O)c2ccccc21)C(=O)c1ccccc1Br	4%[46.1 µM]	-3	?	-2
O=C(C1CC(=O)N(c2ccccc2)C1)N1CCN(c2ccc(F)cc2)CC1 (centres undefined)	5%	3	-5%	16
SMILES	Lassa entry inh	Cycloheximide cs	Marburg entry inh	Shiga toxin inh
Cc1ccc(C(=O)Nc2ccc(Cl)cn2)cc1	?	34*	7.3µM*	55*
COc1cc(/C=N/NC(=O)CCc2ccccc2)ccc1O	2.8µM*	20	?	-19
Cc1cc(OCC(=O)Nc2ccc(C(=O)OC3CCCCC3)cc2)ccc1Cl	2%[46.1 µM]	.	.	.
N#Cc1cccc(NC(=O)CSc2ccccc2)c1	7%	9.1*	4%	3
O=C(Nc1ccc2c(c1)CN(Cc1ccc(CO)o1)CC2)c1ccc(C(F)(F)F)cc1	?	44*	?	35
O=S(=O)(NCCn1ccc2ccccc21)c1ccccc1	.	4	.	29
Cc1cccc(NC(=O)NCC(c2ccc(F)cc2)N2CCN(C)CC2)c1 (centres undefined)	.	19*	.	20
Nc1nc(-c2ccc(Br)cc2)cs1	?	20*	7%	88*
Cc1ccccc1CSc1nc2ccsc2c(=O)n1CCC(C)C	28%[46.1 µM]	.	.	.
CC(=O)Nc1ccc2c(c1)nc(CCNC(=O)c1ccco1)n2C	.	-3	-4%[46.1 µM]	-3
COc1ccc(S(=O)(=O)N(CC(=O)Nc2ccccc2Cl)Cc2ccccc2)cc1	9%[46.1 µM]	.	.	.
COC(=O)c1csc(C(=O)c2c[nH]c3ccccc23)n1	.	23*!	.	42*!
O=C(Nc1cc([N+](=O)[O-])ccc1O)c1cccc([N+](=O)[O-])c1	11%[46.1 µM]	6	?	.
Cc1ccc(N(CC(O)Cn2c3ccccc3c3ccccc32)S(C)(=O)=O)cc1 (centres undefined)	-16%	5	?	2
COc1ccc2oc(=O)c(C(=O)Oc3ccc(NC(C)=O)cc3)cc2c1	21%	0	?	24
CCOc1ccc2c(c1)C(=NNC(=O)c1ccncc1)c1cc(OCC)ccc1-2	6.3µM*	7	3.2µM*	-23
Cc1ccc(C)c(CN2CCCN(Cc3ccc(F)cc3)S2(=O)=O)c1	-29%[46.1 µM]	.	.	.
COc1ccc(C(=O)NC(=S)NCc2ccco2)cc1	?	22*	12%	44*
O=c1[nH]c(-c2ccc(O)cc2)nc2scc(-c3cccs3)c12	.	80*	.	108*
C=C(c1ccccc1)c1ccc(N(C)C)cc1	17%[46.1 µM]	2	-19%[46.1 µM]	41
COc1ccc(/C=N\NC(=O)COc2ccc(C(C)(C)C)cc2)cc1Cn1nc(C)cc1C	2.2µM*	8	?	-14
COc1ccc(CSc2nc3ccccc3[nH]2)cc1	?	35*	?	74*
COc1ccc(CNC(=O)c2oc3c(c2C)-c2nn(Cc4ccccc4Cl)cc2CC3)cc1	-13%[46.1 µM]	.	.	.
O=C(CSc1nnc(-c2ccc(C(F)(F)F)cn2)o1)Nc1cccc(Cl)c1	2%	17*	?	56
CC1Cc2cc(C(=O)O)ccc2O1 (centres undefined)	1%	3	10%	-3
SMILES	Lassa entry inh	Cycloheximide cs	Marburg entry inh	Shiga toxin inh
O=C(NCC1CC1)Nc1cccc(Cl)c1	.	25*	.	86*
COc1ccccc1C1C(C#N)=C(N)N(c2cccnc2)C2=C1C(=O)CC(C)(C)C2 (centres undefined)	-2%	1	2%	9
CC(C)CC(=O)Nc1cccc(-c2cn3ccsc3n2)c1	8%	32*	?	36*
COc1ccc(-c2noc(C(C)NC(=O)c3ccco3)n2)cc1 (centres undefined)	24%[46.1 µM]	.	2%[46.1 µM]	.
CCCCCCCCCCOC(=O)Cn1c(COc2ccc(OC)cc2)[n+](C)c2ccccc21	?	14	3.2µM*	-2
CCCCc1ccc(NC(=O)C2CCCO2)cc1 (centres undefined)	-26%	55*	-1%	72*
C=CCNC(=O)C(=O)Nc1ccc2c(c1)N(S(=O)(=O)c1cccs1)CCC2	8.9µM*	.	?	.
COc1cc(/C=N/NC(=O)CCNC(=O)c2ccccc2Cl)ccc1O	4%	1	12%	-1
Cc1c(N=Cc2nc3ccccc3[nH]2)c(=O)n(-c2ccccc2)n1C	-4%	46*	1%	90*
COc1cc(C2CC(=O)c3cnc(N4CCN(Cc5ccccc5)CC4)nc3C2)cc(OC)c1OC (centres undefined)	23µM*	6	?	6
O=C(c1ccccc1-c1nc(-c2ccccc2)no1)N1CCCC1	3%	22*	29%	56*

Source: PubChem (National Center for Advancing Translational Sciences (NCATS))
